# The supplement of paper PMC8728848
# The sample as a whole holds a higher share of the strongest signals than the screen did.
# How the values were obtained:
# Experiment in all cases: glycan array binding signal (z-score within array); higher = stronger binding
# Conditions in all cases: glycan notation: IUPAC condensed, linker removed
# [1] = molecular target: Fuc(a1-2)Gal(b1-3)GalNAc(a1-3)[Fuc(a1-2)]Gal(b1-4)Glc
# Procedure, shortened: (§1)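 Glycan array data were curated from 3228 arrays in the Consortium for Functional Glycomics database and kept only where the protein sequence was available. Glycan names were converted to IUPAC-condensed notation, and columns mapping to the same glycan were averaged. The binding signal is a within-array Z-score, averaged across arrays of the same protein sequence at different concentrations or buffers and across linkers. Negative Z-scores can be read as non-binding.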
# Fuc(a1-2)Gal(b1-3)GlcNAc = molecular target: Fuc(a1-2)Gal(b1-3)GlcNAc
# Procedure, shortened: as §1
# [2] = molecular target: Fuc(a1-2)Gal(b1-3)GlcNAc(b1-3)[Neu5Ac(a2-6)Gal(b1-4)GlcNAc(b1-6)]Gal(b1-4)Glc
# Procedure, shortened: as §1
# [3] = molecular target: Fuc(a1-2)Gal(b1-3)[Fuc(a1-4)]GlcNAc(b1-3)[Fuc(a1-3)[Gal(b1-4)]GlcNAc(b1-6)]Gal(b1-4)Glc
# Procedure, shortened: as §1
# [4] = molecular target: Fuc(a1-2)Gal(b1-4)GlcNAc(b1-2)Man
# Procedure, shortened: as §1
# [5] = molecular target: Fuc(a1-2)Gal(b1-4)GlcNAc(b1-2)[Fuc(a1-2)Gal(b1-4)GlcNAc(b1-4)]Man(a1-3)[Fuc(a1-2)Gal(b1-4)GlcNAc(b1-2)Man(a1-6)]Man(b1-4)GlcNAc(b1-4)GlcNAc
# Procedure, shortened: as §1
# [6] = molecular target: Fuc(a1-2)Gal(b1-4)GlcNAc(b1-3)[Fuc(a1-3)[Gal(b1-4)]GlcNAc(b1-6)]Gal(b1-4)Glc
# Procedure, shortened: as §1
# [7] = molecular target: Fuc(a1-2)[GalNAc(a1-3)]Gal(b1-4)GlcNAc(b1-6)GalNAc
# Procedure, shortened: as §1
# [8] = molecular target: Fuc(a1-3)[Gal(b1-4)]GlcNAc(b1-2)Man(a1-3)[Fuc(a1-3)[Gal(b1-4)]GlcNAc(b1-2)Man(a1-6)]Man(b1-4)GlcNAc(b1-4)[Fuc(a1-6)]GlcNAc
# Procedure, shortened: as §1
# [9] = molecular target: Fuc(a1-3)[Gal(b1-4)]GlcNAc(b1-6)[Gal(b1-3)GlcNAc(b1-3)]Gal(b1-4)Glc
# Procedure, shortened: as §1
# [10] = molecular target: Fuc(a1-3)[GalNAc(b1-4)]GlcNAc
# Procedure, shortened: as §1
# Fuc(a1-4)GlcNAc = molecular target: Fuc(a1-4)GlcNAc
# Procedure, shortened: as §1
# [11] = molecular target: Gal(a1-3)Gal(b1-4)GlcNAc(b1-6)GalNAc
# Procedure, shortened: as §1
# Gal(a1-3)GalNAc = molecular target: Gal(a1-3)GalNAc
# Procedure, shortened: as §1
# [12] = molecular target: Gal(b1-3)GalNAc(b1-4)Gal(b1-4)Glc
# Procedure, shortened: as §1
# [13] = molecular target: Gal(b1-3)GlcNAc(b1-3)Gal(b1-4)GlcNAc(b1-6)[Gal(b1-3)GlcNAc(b1-3)]Gal(b1-4)Glc
# Procedure, shortened: as §1
# [14] = molecular target: Gal(b1-3)GlcNAc(b1-3)Gal(b1-4)[Fuc(a1-3)]GlcNAc(b1-6)[Gal(b1-3)GlcNAc(b1-3)]Gal(b1-4)Glc
# Procedure, shortened: as §1
# [15] = molecular target: Gal(b1-3)[GlcNAc(b1-6)]GalNAc
# Procedure, shortened: as §1
# [16] = molecular target: Gal(b1-4)GlcNAc(b1-2)[Gal(b1-4)GlcNAc(b1-6)]Man(a1-6)[GlcNAc(b1-4)][Gal(b1-4)GlcNAc(b1-2)Man(a1-3)]Man(b1-4)GlcNAc(b1-4)GlcNAc
# Procedure, shortened: as §1
# [17] = molecular target: Gal(b1-4)GlcNAc(b1-3)Gal(b1-4)Glc
# Procedure, shortened: as §1
# [18] = molecular target: Gal(b1-4)GlcNAc(b1-3)Gal(b1-4)GlcNAc(b1-3)Gal(b1-4)GlcNAc(b1-3)Gal(b1-4)GlcNAc(b1-3)Gal(b1-4)GlcNAc(b1-2)Man(a1-3)[Gal(b1-4)GlcNAc(b1-3)Gal(b1-4)GlcNAc(b1-3)Gal(b1-4)GlcNAc(b1-3)Gal(b1-4)GlcNAc(b1-3)Gal(b1-4)GlcNAc(b1-2)Man(a1-6)]Man(b1-4)GlcNAc(b1-4)GlcNAc
# Procedure, shortened: as §1
# [19] = molecular target: Gal(b1-4)GlcNAc(b1-3)Gal(b1-4)[Fuc(a1-3)]GlcNAc(b1-3)Gal(b1-4)[Fuc(a1-3)]GlcNAc
# Procedure, shortened: as §1
# [20] = molecular target: Gal(b1-4)GlcNAc(b1-6)Gal(b1-4)GlcNAc
# Procedure, shortened: as §1
# Gal3S(b1-4)Glc = molecular target: Gal3S(b1-4)Glc
# Procedure, shortened: as §1
# [21] = molecular target: Gal3S(b1-4)[Fuc(a1-3)]GlcNAc
# Procedure, shortened: as §1
# Gal6S(b1-4)GlcNAc6S = molecular target: Gal6S(b1-4)GlcNAc6S
# Procedure, shortened: as §1
# [22] = molecular target: Glc(a1-6)Glc(a1-6)Glc(a1-6)Glc
# Procedure, shortened: as §1
# [23] = molecular target: GlcNAc(b1-3)Gal(b1-4)GlcNAc(b1-2)Man(a1-3)[GlcNAc(b1-3)Gal(b1-4)GlcNAc(b1-2)Man(a1-6)]Man(b1-4)GlcNAc(b1-4)GlcNAc
# Procedure, shortened: as §1
# [24] = molecular target: GlcNAc(b1-3)Gal(b1-4)GlcNAc(b1-3)Gal(b1-4)GlcNAc
# Procedure, shortened: as §1
# [25] = molecular target: GlcNAc(b1-3)Gal(b1-4)GlcNAc(b1-3)Gal(b1-4)GlcNAc(b1-2)[GlcNAc(b1-3)Gal(b1-4)GlcNAc(b1-3)Gal(b1-4)GlcNAc(b1-6)]Man(a1-6)[GlcNAc(b1-3)Gal(b1-4)GlcNAc(b1-3)Gal(b1-4)GlcNAc(b1-2)Man(a1-3)]Man(b1-4)GlcNAc(b1-4)[Fuc(a1-6)]GlcNAc
# Procedure, shortened: as §1
binder,measurement,setting,value
Epf (Streptococcus pyogenes) (protein) GDHGPEFNGVMVVKAAEAEELPDDLMNFKGTWEVSADGSSGRFFSKGATDSYVFHLIPAKDVKKPGWREHNEVKDSYIKIDKQSIAARYKTSTTAPYSVAFKVNTKSLIKDHDYKITFEQGQIASGITVDYRIGSAFNKTTDDSFKISDESKYASNVKIEGEEQGFKQREQGDKTISFRTLKEGPMSLVLLSKVEKKPQGDLDVEFKNLKIIDVTNPSQLDKGVAYVGNKNVQLTLKSDDGRTNFEGDEISLFNSRGELLQTVTVTKDQQNPISITLSEDQAKSLKNKEKLKVSIKQKQSKKTSKDFFFEVGIDPKVEAKQKEKLLELDKVKKQIEDSINGDAWLPEKPVDLQGDHGLSAWSHPQFEK,glycan array binding signal (z-score),[1],-0.202
same,glycan array binding signal (z-score),Fuc(a1-2)Gal(b1-3)GlcNAc,-0.175
same,glycan array binding signal (z-score),[2],0.514
same,glycan array binding signal (z-score),[3],3.33
same,glycan array binding signal (z-score),[4],0.654
same,glycan array binding signal (z-score),[5],-0.184
same,glycan array binding signal (z-score),[6],2.21
same,glycan array binding signal (z-score),[7],-0.052
same,glycan array binding signal (z-score),[8],-0.996
same,glycan array binding signal (z-score),[9],-2.21
same,glycan array binding signal (z-score),[10],2.73
same,glycan array binding signal (z-score),Fuc(a1-4)GlcNAc,-0.354
same,glycan array binding signal (z-score),[11],-1.75
same,glycan array binding signal (z-score),Gal(a1-3)GalNAc,0.627
same,glycan array binding signal (z-score),[12],-0.182
same,glycan array binding signal (z-score),[13],2.25
same,glycan array binding signal (z-score),[14],3.16
same,glycan array binding signal (z-score),[15],0.807
same,glycan array binding signal (z-score),[16],3.4
same,glycan array binding signal (z-score),[17],-1.14
same,glycan array binding signal (z-score),[18],2.53
same,glycan array binding signal (z-score),[19],-1.31
same,glycan array binding signal (z-score),[20],-0.547
same,glycan array binding signal (z-score),Gal3S(b1-4)Glc,1.73
same,glycan array binding signal (z-score),[21],1
same,glycan array binding signal (z-score),Gal6S(b1-4)GlcNAc6S,2.34
same,glycan array binding signal (z-score),[22],0
same,glycan array binding signal (z-score),[23],-0.562
same,glycan array binding signal (z-score),[24],0.659
same,glycan array binding signal (z-score),[25],0.082
